This passage reports growth results from PubChem BioAssay (NCI).

Common to all, as to assay: NCI-60 one-dose screen, 48 h (100 = growth as untreated, 0 = no growth, -100 = all killed)
For one test, the system named is SK-MEL-2 melanoma. Particulars: 10 µM unless noted.
A further test has as its system EKVX NSCLC. Particulars: 10 µM unless noted.
The next test relates to SN12C renal. Particulars: 10 µM unless noted.
The next test concerns UO-31 renal. To be noted: 10 µM unless noted.
The next test deals with TK-10 renal. To be noted: 10 µM unless noted.
The test system of another test is A498 renal. Particulars: 10 µM unless noted.
A further test has as its system CCRF-CEM leukemia. To be noted: 10 µM unless noted.
For the next test, the system named is MOLT-4 leukemia. To be noted: 10 µM unless noted.
For the next test, the system named is SR leukemia. Particulars: 10 µM unless noted.
Another test concerns OVCAR-8 ovarian. Particulars: 10 µM unless noted.
A further test has as its system OVCAR-5 ovarian. Particulars: 10 µM unless noted.
In the next test the test system is OVCAR-4 ovarian. To be noted: 10 µM unless noted.
Another test concerns SK-OV-3 ovarian. To be noted: 10 µM unless noted.
The subject of a further test is IGROV1 ovarian. To be noted: 10 µM unless noted.
A further test has as its system OVCAR-3 ovarian. Particulars: 10 µM unless noted.
A further test concerns HS 578T breast. To be noted: 10 µM unless noted.
A further test relates to NCI/ADR-RES ovarian. To be noted: 10 µM unless noted.
A further test deals with RPMI-8226 leukemia. To be noted: 10 µM unless noted.
The next test concerns ACHN renal. To be noted: 10 µM unless noted.
In a further test the test system is CAKI-1 renal. Particulars: 10 µM.

Structures are written as SMILES. The panel holds about 83,000 compounds, 20% with a hit somewhere; the sample as a whole holds those more often.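 96-well plates, one dose, 48 hours. Percent growth reported; active if below 10.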 Unmarked numbers belong to inactive results. Calls of active or inactive are those of the source.

With `COc1cc(NC(=O)C#Cc2ccccc2)c(OC)cc1Cl`, the growth was 60.4% with SK-MEL-2 melanoma; 62.7% in the test on EKVX NSCLC; 26.4% in the test on SN12C renal; 40.4% in the test with UO-31 renal; 111% in the test on TK-10 renal; 100% with A498 renal. Further, the growth in the test on CCRF-CEM leukemia was 11.1%; in the test with MOLT-4 leukemia, 22.4%; in the test on SR leukemia, 12.4%; with OVCAR-8 ovarian, 38.6%; with OVCAR-5 ovarian, 79.4%; in the test with OVCAR-4 ovarian, 93.8%. Moreover, the growth is 97.8% in the test on SK-OV-3 ovarian; 4.48% (active) with IGROV1 ovarian; 82.8% with OVCAR-3 ovarian; 79.8% in the test on HS 578T breast; 56.5% in the test with NCI/ADR-RES ovarian.

`C#C[C@H](O)/C=C/CCCCCCC#C[C@H](O)CC[C@@H](O)C#CCCCCCC/C=C/[C@@H](O)C#C`: the growth with SK-MEL-2 melanoma was 92.7%; with EKVX NSCLC, 90.2%; with SN12C renal, 69.1%; in the test on UO-31 renal, -82.6% (active); in the test on TK-10 renal, 106%; in the test on A498 renal, 102%. Moreover, the growth with CCRF-CEM leukemia was -37.3% (active); in the test on MOLT-4 leukemia, 0.882% (active); with SR leukemia it was -22.8% (active); in the test with RPMI-8226 leukemia it was 21.3%; in the test on OVCAR-8 ovarian, 89.1%; with OVCAR-5 ovarian it was 111%. The growth in the test with OVCAR-4 ovarian is 101%; in the test on IGROV1 ovarian, -37.6% (active); in the test on OVCAR-3 ovarian, 96%; in the test on HS 578T breast, 95.9%; in the test with NCI/ADR-RES ovarian, 54.5%.

Take `O=c1cc(Cl)[nH]c(=O)[nH]1`: the growth in the test on SK-MEL-2 melanoma was 91.8%; in the test on EKVX NSCLC, 104%; with SN12C renal it was 107%; with UO-31 renal, 96.4%; in the test with TK-10 renal it was 98.1%; in the test on A498 renal, 100%. Further, the growth with CCRF-CEM leukemia is 111%; in the test with MOLT-4 leukemia, 88.5%; in the test on SR leukemia, 111%; in the test on RPMI-8226 leukemia, 98.6%; in the test on OVCAR-8 ovarian, 104%; in the test on OVCAR-5 ovarian it was 105%. The growth with OVCAR-4 ovarian was 109%; with IGROV1 ovarian, 109%; in the test on OVCAR-3 ovarian, 109%; with HS 578T breast, 103%; with NCI/ADR-RES ovarian, 105%.

Regarding `COc1ccc(/C=C/C(=O)c2ccc(NC(=O)CSc3nnc(-c4cc(OC)c(OC)c(OC)c4)o3)cc2)cc1`, the growth is 37.7% with SK-MEL-2 melanoma; -2.83% (active) with EKVX NSCLC; -43.5% (active) in the test on SN12C renal; -85.3% (active) in the test with UO-31 renal; 78.8% in the test on TK-10 renal; 90.5% in the test with A498 renal. Also, the growth with CCRF-CEM leukemia was -1.51% (active); in the test on MOLT-4 leukemia it was -25.9% (active); with SR leukemia, -60.5% (active); with RPMI-8226 leukemia, -43.7% (active); in the test with OVCAR-8 ovarian it was -14.3% (active); in the test with OVCAR-5 ovarian, 7.48% (active). For the same compound, the growth was -49.9% (active) in the test on OVCAR-4 ovarian; -39.2% (active) with IGROV1 ovarian; -93.8% (active) with OVCAR-3 ovarian; 45.3% in the test with HS 578T breast; 3.13% (active) with NCI/ADR-RES ovarian.

Take `CN1CCN(CC(=O)N(C)c2ccc(N=C(c3ccccc3)c3c(O)[nH]c4ccc(C#N)cc34)cc2)CC1`: the growth with SK-MEL-2 melanoma is 16.4%; in the test on EKVX NSCLC, 63.4%; in the test on SN12C renal, 26.4%; with UO-31 renal, 23.9%; in the test on ACHN renal, 48.4%; in the test on CAKI-1 renal, 20.2%. Moreover, the growth in the test with A498 renal is 27%; in the test on CCRF-CEM leukemia, 15.8%; with MOLT-4 leukemia, 8.12% (active); in the test on SR leukemia, 0.738% (active); in the test on RPMI-8226 leukemia it was 57.6%; in the test on OVCAR-8 ovarian it was 39.1%. For the same compound, the growth is 80.1% in the test on OVCAR-5 ovarian; 48% in the test with OVCAR-4 ovarian; -7.83% (active) in the test on SK-OV-3 ovarian; 31% in the test with IGROV1 ovarian; 52.2% with OVCAR-3 ovarian; -2.32% (active) with HS 578T breast. Moreover, the growth in the test with NCI/ADR-RES ovarian was 106%.

For `COc1ccc(-c2nn(-c3ccc(NC(=O)Nc4cc(C(F)(F)F)cc(C(F)(F)F)c4)cc3)cc2-c2ccncc2)cc1Cl`, the growth is -38.3% (active) in the test with SK-MEL-2 melanoma; 21.7% with EKVX NSCLC; 17.2% in the test on SN12C renal; 13.3% with UO-31 renal; 18.5% in the test with ACHN renal; 5.4% (active) in the test with CAKI-1 renal. Besides, the growth with A498 renal was 0.688% (active); with CCRF-CEM leukemia it was 9.25% (active); in the test with MOLT-4 leukemia, 6.78% (active); with SR leukemia, 1.23% (active); in the test on RPMI-8226 leukemia it was -29.3% (active); in the test with OVCAR-8 ovarian it was 12.9%. Besides, the growth in the test on OVCAR-5 ovarian was 17.7%; in the test with OVCAR-4 ovarian, 47%; in the test with SK-OV-3 ovarian, 22.9%; in the test on IGROV1 ovarian, 26.3%; with OVCAR-3 ovarian it was 3.27% (active); with NCI/ADR-RES ovarian, 14%.

On to `COCCNC(C(=O)c1ccccc1)c1ccccc1` (stereo not drawn), for which the growth was 107% in the test on SK-MEL-2 melanoma; 99.2% with EKVX NSCLC; 100% with SN12C renal; 97.7% in the test with UO-31 renal; 106% in the test with ACHN renal; 102% in the test on CAKI-1 renal. Besides, the growth with A498 renal was 88.4%; in the test on CCRF-CEM leukemia, 101%; in the test with MOLT-4 leukemia, 98.6%; in the test on SR leukemia, 109%; with RPMI-8226 leukemia, 98.4%; in the test with OVCAR-8 ovarian it was 97.7%. Further, the growth with OVCAR-5 ovarian is 95.1%; in the test with OVCAR-4 ovarian, 105%; in the test with SK-OV-3 ovarian, 101%; with IGROV1 ovarian, 102%; in the test on OVCAR-3 ovarian it was 104%; in the test on HS 578T breast, 100%. For the same compound, the growth in the test with NCI/ADR-RES ovarian is 107%.

As for `NCC(=O)NS(=O)(=O)OC[C@H]1O[C@@H](n2cnc3c(N)ncnc32)[C@H](O)[C@@H]1O`, the growth is -34.4% (active) with SK-MEL-2 melanoma; 44.1% in the test with EKVX NSCLC; 1.03% (active) with SN12C renal; 6.08% (active) in the test on UO-31 renal; 11.8% in the test on ACHN renal; 5.11% (active) in the test with CAKI-1 renal. The growth in the test on A498 renal is -58.8% (active); in the test on CCRF-CEM leukemia it was 21.7%; in the test with MOLT-4 leukemia, 1.15% (active); with SR leukemia it was 9.93% (active); in the test with RPMI-8226 leukemia, 18%; in the test on OVCAR-8 ovarian, -11.9% (active). The growth with OVCAR-5 ovarian is 0.292% (active); with OVCAR-4 ovarian, -22.1% (active); with SK-OV-3 ovarian it was 6.28% (active); with IGROV1 ovarian, 11.7%; with OVCAR-3 ovarian, 10%; in the test on HS 578T breast, 16.1%. Further, the growth in the test with NCI/ADR-RES ovarian is 2.07% (active).
